Common to all, as to set-up: scale not given: direction of the effect not stated beside the values
The target in test [1] is Protein translocase subunit SecA (Escherichia coli (strain K12)) (UniProt P10408). The test is described as follows: Assay to Identify E. coli SecA ATPase Inhibitors. It counts as functional. The settings on record: 30 µM.
The target in test [2] is T1, Ubiquitin-activating enzyme e1, putative (Leishmania donovani (strain BPK282A1)) (UniProt E9BSI1).
T1 sequence (whole entry): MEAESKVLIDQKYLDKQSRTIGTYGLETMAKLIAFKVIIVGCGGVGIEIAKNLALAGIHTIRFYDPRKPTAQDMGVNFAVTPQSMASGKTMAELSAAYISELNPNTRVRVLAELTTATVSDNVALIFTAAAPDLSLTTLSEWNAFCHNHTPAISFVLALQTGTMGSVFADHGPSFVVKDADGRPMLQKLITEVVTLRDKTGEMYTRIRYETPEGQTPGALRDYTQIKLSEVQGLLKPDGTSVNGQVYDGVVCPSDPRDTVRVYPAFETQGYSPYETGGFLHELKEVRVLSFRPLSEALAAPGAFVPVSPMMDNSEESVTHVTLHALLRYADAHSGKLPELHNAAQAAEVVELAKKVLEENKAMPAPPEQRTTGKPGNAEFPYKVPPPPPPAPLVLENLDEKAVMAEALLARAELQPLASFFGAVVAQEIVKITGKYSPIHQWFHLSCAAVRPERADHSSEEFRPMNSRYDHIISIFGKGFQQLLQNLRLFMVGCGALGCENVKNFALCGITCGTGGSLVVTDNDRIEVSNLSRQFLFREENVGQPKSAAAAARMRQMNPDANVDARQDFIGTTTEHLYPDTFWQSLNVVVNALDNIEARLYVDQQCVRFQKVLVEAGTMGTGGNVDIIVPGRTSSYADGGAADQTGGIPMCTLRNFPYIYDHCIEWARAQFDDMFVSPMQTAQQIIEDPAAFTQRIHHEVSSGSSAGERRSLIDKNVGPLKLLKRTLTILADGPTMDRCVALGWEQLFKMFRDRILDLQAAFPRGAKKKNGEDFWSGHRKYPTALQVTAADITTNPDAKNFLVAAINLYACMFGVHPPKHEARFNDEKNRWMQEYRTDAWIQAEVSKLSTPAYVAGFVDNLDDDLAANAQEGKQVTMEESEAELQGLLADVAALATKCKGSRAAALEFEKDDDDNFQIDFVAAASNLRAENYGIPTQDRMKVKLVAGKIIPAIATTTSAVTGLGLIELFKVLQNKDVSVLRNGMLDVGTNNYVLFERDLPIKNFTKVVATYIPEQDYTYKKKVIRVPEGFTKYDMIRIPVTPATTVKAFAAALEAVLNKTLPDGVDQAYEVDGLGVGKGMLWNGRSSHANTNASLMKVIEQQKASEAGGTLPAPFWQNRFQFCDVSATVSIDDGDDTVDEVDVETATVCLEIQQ
The test is described as follows: Leishmania donovani Ubiquitin Activating Enzyme (LdE1). It counts as functional. The settings on record: 30 µM.

The target of test [3] is AMP-activated protein kinase, AMPK (Homo sapiens) (UniProt P54646+O43741+P54619+Q9UGJ0+Q9Y478+Q13131+Q9UGI9). Nature of the test: AMP-dependent Kinase enzyme assay. An in vitro enzyme assay that detects ADP turnover that is directly proportional to AMPK activity. This uses naive AMPK that is activated during the assay with MK-8722. It is filed as functional. The conditions noted are these: 30 µM.

In test [4] the target is Sialic acid-binding Ig-like lectin 9 (Homo sapiens) (UniProt Q9Y336). Nature of the test: Hs-Siglec9 ALPHAscreen SOP 20170721. The settings on record: 10 µM. On the technique in general: Bead proximity is the source of the signal in Alpha formats.
Sequence of Sialic acid-binding Ig-like lectin 9 (Homo sapiens) (Q9Y336 whole entry): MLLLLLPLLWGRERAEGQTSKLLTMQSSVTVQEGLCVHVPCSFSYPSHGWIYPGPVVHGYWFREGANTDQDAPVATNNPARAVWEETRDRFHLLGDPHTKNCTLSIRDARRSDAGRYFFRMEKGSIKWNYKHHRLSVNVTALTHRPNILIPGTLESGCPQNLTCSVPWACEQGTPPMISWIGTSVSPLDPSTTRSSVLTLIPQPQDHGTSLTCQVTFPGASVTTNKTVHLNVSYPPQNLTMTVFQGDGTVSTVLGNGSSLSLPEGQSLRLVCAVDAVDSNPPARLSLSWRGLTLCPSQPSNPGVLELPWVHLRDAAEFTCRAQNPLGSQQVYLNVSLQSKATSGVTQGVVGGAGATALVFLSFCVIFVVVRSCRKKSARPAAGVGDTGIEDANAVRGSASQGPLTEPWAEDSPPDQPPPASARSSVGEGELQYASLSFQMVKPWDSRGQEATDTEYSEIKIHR
Test [5] deals with Trypanosoma cruzi. Nature of the test: Trypanosoma cruzi phosphomannomutase and mannose-1-phosphate guanylyltransferase assay. It counts as functional. The settings on record: 10 µM.
Test [6] has as its target T2, Arginase-2, mitochondrial (Homo sapiens) (UniProt P78540).
T2 sequence (whole entry): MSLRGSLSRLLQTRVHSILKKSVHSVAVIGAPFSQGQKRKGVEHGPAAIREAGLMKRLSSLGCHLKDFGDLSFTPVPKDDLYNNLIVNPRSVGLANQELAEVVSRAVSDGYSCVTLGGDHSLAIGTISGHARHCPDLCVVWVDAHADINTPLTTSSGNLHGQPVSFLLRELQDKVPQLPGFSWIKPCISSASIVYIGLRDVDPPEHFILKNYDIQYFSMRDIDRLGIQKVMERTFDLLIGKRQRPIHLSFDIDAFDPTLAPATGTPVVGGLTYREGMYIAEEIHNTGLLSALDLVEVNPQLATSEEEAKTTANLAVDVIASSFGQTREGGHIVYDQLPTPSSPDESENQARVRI
Nature of the test: in vitro enzyme assay to detect the production of urea directly proportional to the activity of Arginase II. Further: in the data most compounds retested in dose-response had high values. It is filed as functional. The settings on record: 33.3 µM.

Test [7] concerns the target T3, Proteasome subunit beta (Trypanosoma cruzi) (UniProt O96673).
T3 sequence (whole entry): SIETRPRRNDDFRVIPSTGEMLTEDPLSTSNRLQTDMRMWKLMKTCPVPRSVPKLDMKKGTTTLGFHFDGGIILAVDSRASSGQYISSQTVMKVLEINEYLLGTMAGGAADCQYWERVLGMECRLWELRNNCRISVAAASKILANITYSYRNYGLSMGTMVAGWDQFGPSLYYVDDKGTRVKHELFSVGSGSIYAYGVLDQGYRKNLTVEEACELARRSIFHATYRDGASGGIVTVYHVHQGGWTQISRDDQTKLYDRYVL
The test is described as follows: Trypanosoma cruzi proteasome chymotrypsin-like activity (TcProtChymo) assay. Further: in the data most compounds retested in dose-response had high values. It is filed as functional. The conditions noted are these: 9.37 µM.

The species entered for test [8] is Homo sapiens. The test is described as follows: To identify inhibition of the IFN signalling (Jak-Stat) pathway via expression of an eGFP reporter gene under the control of an IFN-stimulated response element (ISRE) containing MxA promoter. It counts as functional. The settings on record: 30 µM. (Reporter assays use an easily measured gene product as a stand-in for the process of interest.)

Test [9] deals with T4, Tyrosyl-tRNA synthetase, putative (Trypanosoma cruzi (strain CL Brener)) (UniProt Q4DSP6).
T4 sequence (whole entry): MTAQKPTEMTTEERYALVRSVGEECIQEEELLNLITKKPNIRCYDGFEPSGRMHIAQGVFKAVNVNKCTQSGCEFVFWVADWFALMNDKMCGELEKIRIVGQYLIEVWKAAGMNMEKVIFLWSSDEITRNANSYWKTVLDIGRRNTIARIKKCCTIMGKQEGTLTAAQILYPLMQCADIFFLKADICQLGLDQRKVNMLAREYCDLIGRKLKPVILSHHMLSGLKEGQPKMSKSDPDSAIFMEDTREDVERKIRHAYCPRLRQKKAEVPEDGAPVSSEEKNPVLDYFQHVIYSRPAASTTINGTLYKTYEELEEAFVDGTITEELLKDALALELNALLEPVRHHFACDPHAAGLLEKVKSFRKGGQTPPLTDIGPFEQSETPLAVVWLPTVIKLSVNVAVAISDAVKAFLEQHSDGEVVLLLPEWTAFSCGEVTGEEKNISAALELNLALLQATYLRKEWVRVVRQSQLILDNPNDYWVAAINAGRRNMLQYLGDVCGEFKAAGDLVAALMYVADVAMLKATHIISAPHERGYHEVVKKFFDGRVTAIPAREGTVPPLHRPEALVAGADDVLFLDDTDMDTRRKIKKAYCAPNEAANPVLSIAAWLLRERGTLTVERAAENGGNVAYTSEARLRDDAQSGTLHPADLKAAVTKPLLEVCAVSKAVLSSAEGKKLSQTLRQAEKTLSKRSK
The test is described as follows: Trypanosoma cruzi tyrosyl tRNA synthetase (TcYRS) _High Tyrosine SOP. Further: in the data most compounds retested in dose-response had high values. It is filed as functional. The conditions noted are these: 30 µM.

Test [10] deals with T4, Tyrosyl-tRNA synthetase, putative (Trypanosoma cruzi (strain CL Brener)). The test is described as follows: Trypanosoma cruzi tyrosyl tRNA synthetase (TcYRS) SOP. It counts as functional. The conditions noted are these: 30 µM.
Test [11] addresses Chromo domain-containing protein 1 (Saccharomyces cerevisiae (strain ATCC 204508 / S288c) (Baker's yeast)) (UniProt P32657). Nature of the test: ScCHD-1 Enzyme Inhibition Assay. Further: in the data most compounds retested in dose-response had high values. The conditions noted are these: 30 µM. It is filed as functional.

Consider 9 compounds from ChEMBL document CHEMBL3988442, “University of Dundee, Small-Polar-MMV Screening Library” (2021).

Each structure is given as a SMILES string. For part of these data: Results with a measured potency or affinity are listed apart.

Sequence of Chromo domain-containing protein 1 (Saccharomyces cerevisiae (strain ATCC 204508 / S288c) (Baker's yeast)) (P32657 whole entry, the tested form may be a part): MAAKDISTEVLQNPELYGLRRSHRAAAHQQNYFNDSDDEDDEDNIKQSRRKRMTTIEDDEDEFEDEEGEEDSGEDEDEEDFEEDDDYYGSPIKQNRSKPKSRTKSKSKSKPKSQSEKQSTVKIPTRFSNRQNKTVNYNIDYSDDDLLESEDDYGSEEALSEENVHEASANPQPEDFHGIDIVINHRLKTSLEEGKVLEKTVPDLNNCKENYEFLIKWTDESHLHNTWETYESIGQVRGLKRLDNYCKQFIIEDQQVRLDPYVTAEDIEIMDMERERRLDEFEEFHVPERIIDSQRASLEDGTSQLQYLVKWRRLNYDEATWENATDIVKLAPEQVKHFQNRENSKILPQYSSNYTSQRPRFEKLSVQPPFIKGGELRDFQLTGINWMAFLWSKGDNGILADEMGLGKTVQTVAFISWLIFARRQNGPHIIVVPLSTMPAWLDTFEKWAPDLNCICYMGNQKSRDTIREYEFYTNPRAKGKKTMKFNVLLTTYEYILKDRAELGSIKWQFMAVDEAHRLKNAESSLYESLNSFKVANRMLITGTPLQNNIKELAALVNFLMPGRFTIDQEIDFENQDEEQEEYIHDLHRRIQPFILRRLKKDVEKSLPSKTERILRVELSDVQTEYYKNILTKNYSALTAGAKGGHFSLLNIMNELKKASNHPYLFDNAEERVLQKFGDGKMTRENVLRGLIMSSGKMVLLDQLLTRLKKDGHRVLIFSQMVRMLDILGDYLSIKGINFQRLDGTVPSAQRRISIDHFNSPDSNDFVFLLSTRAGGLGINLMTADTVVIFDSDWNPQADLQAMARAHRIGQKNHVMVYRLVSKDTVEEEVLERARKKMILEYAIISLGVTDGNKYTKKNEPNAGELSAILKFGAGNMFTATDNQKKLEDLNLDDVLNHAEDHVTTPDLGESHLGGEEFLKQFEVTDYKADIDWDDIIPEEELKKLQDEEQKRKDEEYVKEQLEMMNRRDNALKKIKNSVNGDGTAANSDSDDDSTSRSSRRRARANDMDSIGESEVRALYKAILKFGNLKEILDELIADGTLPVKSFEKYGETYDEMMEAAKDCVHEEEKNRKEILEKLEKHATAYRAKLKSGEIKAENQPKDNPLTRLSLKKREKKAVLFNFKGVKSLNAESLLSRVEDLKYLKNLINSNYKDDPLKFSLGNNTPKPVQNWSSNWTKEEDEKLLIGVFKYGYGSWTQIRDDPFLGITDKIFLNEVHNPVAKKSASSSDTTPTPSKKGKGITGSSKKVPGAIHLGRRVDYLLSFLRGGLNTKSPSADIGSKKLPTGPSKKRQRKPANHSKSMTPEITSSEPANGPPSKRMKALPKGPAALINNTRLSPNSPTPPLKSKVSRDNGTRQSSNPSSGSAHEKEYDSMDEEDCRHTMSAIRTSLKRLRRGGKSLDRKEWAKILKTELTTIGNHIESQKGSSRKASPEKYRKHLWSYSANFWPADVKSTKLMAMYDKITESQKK
Sequence of Protein translocase subunit SecA (Escherichia coli (strain K12)) (P10408 whole entry): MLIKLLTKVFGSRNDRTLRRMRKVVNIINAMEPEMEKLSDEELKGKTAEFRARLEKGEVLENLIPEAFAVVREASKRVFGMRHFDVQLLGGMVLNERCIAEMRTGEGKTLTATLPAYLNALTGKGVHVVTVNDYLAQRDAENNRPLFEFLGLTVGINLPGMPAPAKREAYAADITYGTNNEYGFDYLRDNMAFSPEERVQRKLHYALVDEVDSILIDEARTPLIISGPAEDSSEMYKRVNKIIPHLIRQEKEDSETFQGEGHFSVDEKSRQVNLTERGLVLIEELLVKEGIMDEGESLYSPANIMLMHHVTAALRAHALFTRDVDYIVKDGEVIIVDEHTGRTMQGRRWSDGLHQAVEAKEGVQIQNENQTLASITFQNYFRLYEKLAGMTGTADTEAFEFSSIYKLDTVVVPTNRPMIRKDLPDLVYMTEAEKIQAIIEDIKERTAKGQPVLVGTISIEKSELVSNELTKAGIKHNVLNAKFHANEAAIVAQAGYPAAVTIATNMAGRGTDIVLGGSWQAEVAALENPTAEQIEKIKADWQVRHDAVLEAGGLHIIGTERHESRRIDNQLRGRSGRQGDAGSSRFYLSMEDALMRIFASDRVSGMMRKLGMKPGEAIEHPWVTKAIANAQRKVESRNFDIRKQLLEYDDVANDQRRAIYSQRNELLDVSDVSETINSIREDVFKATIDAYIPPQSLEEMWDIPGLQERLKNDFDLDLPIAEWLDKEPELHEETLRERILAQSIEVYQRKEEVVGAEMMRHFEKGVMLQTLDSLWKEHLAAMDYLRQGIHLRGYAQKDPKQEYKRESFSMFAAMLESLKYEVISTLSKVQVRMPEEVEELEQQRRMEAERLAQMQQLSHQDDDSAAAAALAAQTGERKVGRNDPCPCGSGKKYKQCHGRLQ

As for `Cn1cc(Cl)cc1C(=O)N1CCN(Cc2ccsc2)CC1`, the Percent Effect in [1] is -0.357%; in test [2] it was 5.26%; in [3] it was 5.58%; in test [4] it was -5.04%; in [5], 4.13%; in test [6], 0.766%. The Percent Effect in test [7] is -1.67%; in test [8], -2.56%; in [9], 2.45%; in test [10], 4.88%; in [11] it was -0.287%.

As for `CSCCC(CO)NC(=O)c1sc(-c2ccccc2Cl)nc1C` (centres undefined), the Percent Effect was -3.21% in [1]; 4% in test [2]; 7.64% in test [3]; 6.5% in [4]; -5.89% in test [5]; -6.16% in test [6]. Further, the Percent Effect in test [7] was 11.3%; in test [8] it was 6.86%; in test [9], 1.06%; in test [10] it was 7.69%; in test [11], -4%.

Turning to `CNc1cc(N2CCCC2CNCc2ccccn2)ncn1` (centres undefined), the Percent Effect is -1.73% in test [1]; 13.5% in test [2]; -11.7% in [3]; -3.49% in [4]; -2.93% in [5]; -2.08% in [6]. In addition, the Percent Effect in [7] turned out to be 16%; in test [8], 24.8%; in [9] it was 11.9%; in test [10] it was 11%; in [11] it was 26.6%.

Take `CN1CCc2c(C#N)c(NCCCN3CCOCC3)n3cnnc3c2C1`: the Percent Effect in test [1] was -3.76%; in test [2], 10.5%; in [3] it was 2.8%; in test [4], 1.44%; in test [5], -1.46%; in test [6], -1.18%. Also, the Percent Effect in [7] is 13.7%; in test [8], -9.43%; in test [9] it was 4.25%; in [10], 10.4%; in [11], -1.19%.

As to `O=C(N[C@@H]1CN(Cc2ccc3c(c2)OCO3)[C@@H]2CCCO[C@@H]21)C1CC1`, the Percent Effect in test [1] is -7.03%; in test [2] it was 0%; in [3] it was -0.94%; in test [4], 0.764%; in [5], -5.99%; in [6], -55%. Also, the Percent Effect was 13.2% in [7]; 4.07% in [8]; 1.04% in [9]; -60% in test [10]; -2.23% in test [11].

For `CCC1(CC)Cc2ccccc2-c2nc(NCCO)[nH]c(=O)c21`, the Percent Effect in test [1] was -5.77%; in test [2] it was 10.5%; in test [3] it was 29.9%; in test [4], 1.17%; in [5], -2.63%; in test [6], 3.55%. Besides, the Percent Effect in test [7] is 26.4%; in [8] it was 29.8%; in test [9], 5.32%; in [10], 10.4%; in test [11] it was -13.3%.

On to `Cn1ncc2c1CCCC2NCc1ccc(Cl)s1` (centres undefined), for which the Percent Effect in [1] is -4.36%; in [2], 13%; in test [3], -34.6%; in [4], -13.6%; in [5], -1.08%; in test [6], 2.74%. Further, the Percent Effect is 12.2% in [7]; 9.39% in [8]; 6.67% in test [9]; 11.8% in [10]; -19.4% in test [11].

For the compound `Cc1nc(C)n(CC2CN(c3ccc(C#N)cn3)CCO2)n1` (centres undefined), the Percent Effect is -4.11% in test [1]; 10.5% in test [2]; -4.42% in [3]; 10.3% in test [4]; 5.88% in test [5]; 1.44% in test [6]. Also, the Percent Effect in test [7] is 6.51%; in test [8] it was -2.74%; in [9], 6.4%; in test [10], 18.5%; in [11], -3.17%.

In the case of `Cc1cccc(N2CCN(CCNC(=O)C(C)n3cncn3)CC2)c1` (centres undefined), the Percent Effect is -4.94% in test [1]; 28.9% in test [2]; -8.42% in [3]; -3.17% in [4]; 3.83% in test [5]; -3.96% in test [6]. The Percent Effect in test [7] is 15%; in test [8], 9.51%; in [9] it was 7.39%; in test [10], 23.5%; in [11], -10.7%.
